# Reference: PubChem BioAssay (Tox21)
# Several values for one entry are separate records, joined by “and”; a condition that tells them apart may be missing. Equal values may be shown once. Inconclusive results are not listed. Where a call stands in place of a potency, no number is given. Activity calls are given as the source filed them. Calls come from the whole dose curve; as a rule, active = well fitted cell-killing curve with a large enough effect in the repeat runs; inconclusive = weak or mixed curves; inactive = no such curve, though single readings can be large or run the other way.
# Test: qHTS assay to identify small molecule agonists of the peroxisome proliferator-activated receptor delta (PPARd) signaling pathway - cell viability counter screen (AID 743211); note: nearly all actives have a fitted effect of over 55% in size
# Settings: PPARd-bla HEK293H viability, CellTiter-Glo luminescence, 17 h; series mostly up to 62.6 µM
# Source text: U.S. Tox21 Program National Center for Advancing Translational Sciences [NCATS] NIH Chemical Genomics Center [NCGC] U.S. Environmental Protection Agency [EPA] National Institutes of Environmental Health Sciences [NIEHS] National Toxicology Program [NTP] U.S. Food and Drug Administration [FDA] Tox21 Assay Overview: The peroxisome proliferator-activated receptors (PPARs) are lipid-activated transcription factors of the nuclear receptor superfamily with three distinct subtypes namely PPAR alpha, PPAR delta (PPARd) and PPAR gamma. All these subtypes heterodimerizes with Retinoid X receptor (RXR) and have different physiological functions. […] To identify the compounds that activate PPAR-delta signaling, GeneBLAzer PPAR delta UAS-bla HEK293H cell line (Invitrogen, Carlsbad, CA, USA) containing a beta-lactamase reporter gene under the control of an Upstream Activator Sequence (UAS) was used to screen the Tox21 compound library. The cytotoxicity of the Tox21 compound library against the PPARd-bla cell line was tested in parallel by measuring the cell viability using CellTiter-Glo assay (Promega, Madison, WI) in the same wells.
# Tox21 Assay Protocol Summary: PPARd-bla cells were dispensed at 3000 cells/6uL/well in 1536-well black wall/clear bottom plates using a Multidrop Combi (Thermo Fisher Scientific, Waltham, MA) dispenser. After the assay plates were incubated at 37 C and 5% CO2 for 5 h, 23 nL of compounds dissolved in DMSO, positive controls or DMSO only was transferred to the assay plate by a Pintool station (Kalypsys, San Diego, CA). The assay plates were incubated at 37C for 17 h. After 1 uL of LiveBLAzerTM B/G FRET substrate was added using a Bioraptr Flying Reagent Dispenser (FRD) workstation (Beckman Coulter, Indianapolis, IN, USA), the plates were incubated at room temperature for 2 h, and fluorescence intensity was measured by an Envision plate reader (PerkinElmer, Shelton, CT). For cell viability readout that measures cytotoxicity, 3 ul/well of CellTiter-Glo reagent was added into the assay plates using a Bioraptr FRD. After 30 min incubation at room temperature, the luminescence intensity in the plates was measured using a ViewLux plate reader (PerkinElmer).
# Potency is the fitted concentration of half-maximal effect.
row,Structure (SMILES),Potency
1,CC(C)N(C(=O)SC/C(Cl)=C/Cl)C(C)C,inactive
2,c1ccc(N=NNc2ccccc2)cc1,56.8 µM (active)
3,Nc1ccccc1-c1ccccc1,inactive
4,[F][Sn]([c]1ccccc1)([c]1ccccc1)[c]1ccccc1,0.871 µM (active)
5,CNC(=O)/C=C(\C)OP(=O)(OC)OC,inactive
6,CC[N+]1(CC)CCC(OC(=O)C(O)(c2ccccc2)c2ccccc2)C1 (stereo not given),inactive
7,CCCCN(CCCC)C(=S)S,inactive
8,C=C(C)C(=O)[O][Sn]([CH2]CCC)([CH2]CCC)[CH2]CCC,0.871 µM (active)
9,CCC(C)c1cccc(C(C)CC)c1O (stereo not given),inactive
10,Clc1ccc(C(c2ccc(Cl)cc2)C(Cl)Cl)cc1,44.4 µM (active)
11,CCCCN(CCCC)C(=S)[S-].CCCCN(CCCC)C(=S)[S-].[Ni+2],inactive
12,N#CCCl,inactive
13,COC(=O)c1cc(Oc2ccc(Cl)cc2Cl)ccc1[N+](=O)[O-],inactive
14,O=[N+]([O-])c1ccc(CCl)cc1,inactive
15,CN(C)CCc1c[nH]c2ccccc12,inactive
16,COP(=S)(OC)Oc1nc(Cl)c(Cl)cc1Cl,inactive
17,CCOP(=O)(Sc1ccccc1)Sc1ccccc1,inactive
18,ClCBr,inactive
19,NC(=O)C(Cl)Cl,inactive
20,CCC(C)Br (stereo not given),inactive

row,Structure (SMILES),Potency
1,ClC(Cl)C(Cl)(Cl)Cl,inactive
2,N#Cc1sc2c(=O)c3ccccc3c(=O)c=2sc1C#N,7.76 µM (active)
3,COc1cnc(OC)n2nc(NS(=O)(=O)c3c(OCC(F)F)cccc3C(F)(F)F)nc12,inactive
4,CCC(OC(C)=O)C(CC(C)NC)(c1ccccc1)c1ccccc1 (stereo not given),15.5 µM (active)
5,CCN(CC)Cc1nccn1-c1ccc([N+](=O)[O-])cc1C(=O)c1ccccc1Cl,inactive
6,C=CC(=C)C,inactive
7,CCCCCCC[CH2][Sn]([Cl])([Cl])[CH2]CCCCCCC,24.5 µM (active)
8,Cc1nn(-c2cc(NS(C)(=O)=O)c(Cl)cc2Cl)c(=O)n1C(F)F,inactive
9,O=C1C2(Cl)C3(Cl)C4(Cl)C(Cl)(Cl)C5(Cl)C3(Cl)C1(Cl)C5(Cl)C24Cl (stereo not given),48.2 µM (active) and 46.9 µM (active)
10,CC(C)Br,inactive
11,CCCCCON=O,inactive
12,[O]=[Cr](=[O])([OH])[O][Cr](=[O])(=[O])[OH],22.1 µM (active) and 27.5 µM (active)
13,CC(C)N(C(=O)CCl)c1ccccc1,49 µM (active) and 43.6 µM (active)
14,CC(=O)[O-].CC(=O)[O-].O.O.O.[Pb+2],inactive
15,BrCC(Br)(Br)Br,inactive
16,C1=CCC=C1,inactive
17,CC(C)=CC1C(C(=O)OC(C#N)c2cccc(Oc3ccccc3)c2)C1(C)C (stereo not given),inactive
18,CCCCC(CC)COC(=O)OOC(C)(C)C (stereo not given),inactive
19,CCN(CC)CCN1C(=O)CN=C(c2ccccc2F)c2cc(Cl)ccc21,inactive
20,O=C(CCCCl)c1ccc(F)cc1,inactive
